# Only a selection was taken, and hits are over-represented in it overall.
# ERK EGF inh = qHTS Assay for Inhibitors of the ERK Signaling Pathway using a Homogeneous Screening Assay; Stimulation with EGF | HEK293-V1b, EGF-stimulated phospho-ERK AlphaScreen | Potency, µM (doses to about 11.5 µM), for inactives: at the top dose activity change, negative = inhibition, usual class: inhibitors | 130,000 compounds, 0.41% hits | AID 1454, 2008; active = well fitted inhibition curve with a large enough effect;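 note: plate controls were stimulated vehicle wells for no effect and unstimulated vehicle basal for full effect; nearly all actives have a fitted effect of over 55% in size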
#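 Readout: AlphaScreen signal for phosphorylated ERK in lysed HEK293 cells stably expressing V1b. Stimulus 25 nM EGF, 5 min, following 30 min compound exposure. Data scaled to DMSO basal and full EGF activation.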
# Starred values were filed as active, the others as inactive; ! = a repeat was not active; [ ] = remark or other dose. Potency is the fitted concentration of half-maximal effect.
SMILES,ERK EGF inh
CC(C)C[C@@H](CC(=O)N[C@@H](CCC(=O)O)CC(=O)O)NC(=O)[C@@H]1CCCC[C@H]1NC(=O)C[C@H](CCCN)NC(=O)C[C@H](Cc1c[nH]c2ccccc12)NC(=O)[C@@H]1CCCC[C@H]1N,-4%
COc1cccc(/C=N/Nc2ncnc3scc(-c4ccccc4)c23)c1O,5%
O=C(NC1CCCCC1)c1ccc(Cl)c(NC(=O)c2ccccc2F)c1,-14%
COc1ccc2[nH]c3c(=O)n(CCCN4CCOCC4)cnc3c2c1,-6%[57.5 µM]
COC(=O)[C@H](COC(C)(C)C)NC(=O)O[C@@H]1C(=O)c2ccc(OC)cc2O[C@H]1c1cccc(C(F)(F)F)c1,-19%
CCc1ccc(Nc2c([N+](=O)[O-])c(=O)oc3ccccc23)cc1,18µM*
CCOC(=O)C1CCN(C(=O)c2ccccc2NS(=O)(=O)c2ccc(F)c(F)c2)CC1,9%
C[C@H](NC(=O)c1nc[nH]c1C(=O)N[C@@H](Cc1ccccc1)C(=O)OCc1ccccc1)c1ccccc1,-8%[57.5 µM]
N#Cc1c(N2CCOCC2)nsc1-c1ccc(C(F)(F)F)cc1,6%[57.5 µM]
O=[N+]([O-])c1ccccc1S(=O)(=O)NCC1CCC(CNCC2CCc3ccccc3C2)CC1 (configuration not stated),13%
O=C(O)c1ccccc1C(=O)c1ccc(N2CCCC2)c([N+](=O)[O-])c1,-1%
CCCCC[C@H](O)/C=C/[C@@H]1[C@H](C/C=C\CCCC(=O)O)[C@@H](O)C[C@H]1O,9%
CCCCCCCCCCCCCCC[C@@H](O)[C@H](CO)NC(C)=O,-3%
N[C@@H](Cn1ccc(=O)n(Cc2ccccc2C(=O)O)c1=O)C(=O)O,-6%
O=C(CCNC(=O)c1ccccc1Cl)Nc1cc(C(F)(F)F)ccc1Cl,0%
COc1ccc(-c2nn(-c3ccccc3)cc2/C=N/NC(=S)NC(C)C)cc1OC,-7%
COc1cccc(Cn2c(=O)c(CCc3ccccc3)nc3cnc(OC)nc32)c1,17%
Nc1ccccc1Sc1ccccc1[N+](=O)[O-],5%
O=C(NC1CCCC1)c1cc(COc2ccc3ncccc3c2)on1,-10%[57.5 µM]
COc1cccc2c1C(=O)c1c(O)c3c(c(O)c1C2=O)C[C@@](O)(C(C)=O)C[C@@H]3O[C@H]1C[C@H](N)[C@H](O)[C@H](C)O1,25µM*!
Cc1cc(O)c(C=O)c2c1C(=O)Oc1c(COC(=O)/C=C/C(=O)O)c(O)c(C(=O)O)c(C)c1O2,-5%
CC(NCCc1ccc(O)cc1)C(O)c1ccc(O)cc1 (configuration not stated),-3%
COc1ccc(C(=O)/C=C/c2ccc(N3CCCCC3)c([N+](=O)[O-])c2)cc1,32µM*
COc1ccc(C(=O)N2CCC3(CCN(Cc4nccs4)CC3)CC2)cc1,-4%
COc1ccc(C(=O)N2CCC3(CC2)CN(C(=O)Nc2cccc(C#N)c2)C3)cc1,0%
SMILES,ERK EGF inh
COc1ccc(N)c2c1C(=O)c1ccccc1C2=O,20µM*
C#C[C@]1(O)CC[C@H]2[C@H]3CCC4=Cc5oncc5C[C@]4(C)[C@@H]3CC[C@]21C,-5%
CCN1/C(=C2\C(=O)N(c3ccccc3)N=C2C)C=Cc2cc(C)ccc21,-14%
Cn1c(O)c(C=Nc2ccc(N3CCOCC3)cc2)c(=O)n(C)c1=S,-3%
Cc1ccc(NC(=O)c2cccs2)cc1S(=O)(=O)Nc1cccc(Cl)c1,20µM*
C=CCOC(=O)[C@H](O)[C@@H](O)C(=O)OCC=C,-13%
CC(C)C[C@@H](CC(=O)N[C@@H](CCCN)CC(=O)N[C@@H]1CCNC[C@H]1C(=O)N[C@H](CC(=O)N[C@@H](CCC(=O)O)CC(=O)O)Cc1ccccc1)NC(=O)[C@@H]1CNCC[C@H]1N,0%
N#CC(C#N)=C1C=CC=CN1/C(=C\c1ccco1)C(=O)c1ccccc1,14µM*
C/C=C\C[C@H](C)[C@H](O)[C@H]1C(=O)N[C@@H](CC)C(=O)N(C)CC(=O)N(C)[C@@H](CC(C)C)C(=O)N[C@@H](C(C)C)C(=O)N(C)[C@@H](CC(C)C)C(=O)N[C@@H](C)C(=O)N[C@@H](C)C(=O)N(C)[C@@H](CC(C)C)C(=O)N(C)[C@@H](CC(C)C)C(=O)N(C)[C@@H](C(C)C)C(=O)N1C,11%[25.7 µM]
CCN1/C(=N\N)c2cccc3cccc1c23,13µM*
COc1cc(O)c(C(CCN2CCN(c3ccccc3)CC2)c2ccc(N(C)C)cc2)c(OC)c1 (configuration not stated),18µM*
CC(C)Oc1ccc2c(=O)c(-c3ccccc3)coc2c1,18µM*
COC(=O)N1CCC[C@@]2(CCN(C(=O)Nc3ccccc3)C2)C1,-6%
COC(=O)CN=C1OC(=O)N2C(=O)C3=C4C(C[C@H]5C(=O)N(c6ccccc6)C(=O)[C@H]5[C@H]4[C@@]12Cc1ccccc1)[C@H]1C(=O)N(c2ccccc2)C(=O)[C@H]1[C@H]3C (some centres not stated),-3%
Nc1ncnc2c1ncn2[C@@H]1O[C@H](CO)[C@H](O)[C@H]1O,16%
O=C(O)c1ccccc1C(=O)Nc1ccc(Br)c(C(F)(F)F)c1,2%[57.5 µM]
Cn1c(N2CCOCC2)c(/C=N/O)c2ccccc21,-16%
CCOC(=O)Cc1csc(NC(=O)/C=C/c2ccc(Br)o2)n1,35µM*
NNC(=O)c1ccc(COc2cccc3cccnc23)cc1,-2%
COc1ccccc1NS(=O)(=O)c1cccc(NC(=O)Nc2ccc(Cl)cc2)c1,28µM*
Cc1cc(C)cc(NC(=S)NCCSc2ccc(Cl)cc2)c1,2%
CCN(Cc1ccccc1)c1ccc(/C=N/NS(=O)(=O)c2ccc(C)c([N+](=O)[O-])c2)cc1,7%
COc1cccc(-c2ccc3ncnc(NC4CCNCC4)c3c2)c1,34%
CN(Cc1ccccc1)c1ccc(C(CC(N)=O)NC(=O)Cc2ccc(Br)cc2)cc1[N+](=O)[O-] (configuration not stated),32µM*
C/C=C/C1=Cc2ccccc2C(C(C(=O)OC)C(=O)OC)N1C(=O)OC (configuration not stated),-5%
SMILES,ERK EGF inh
CC(C)(C)OC(=O)NCc1ccc(NC(=O)c2nc[nH]c2C(=O)N[C@@H](Cc2ccccc2)C(=O)OC(C)(C)C)cc1,-29%[57.5 µM]
N#CCCn1c(=O)cnc2cnc(Nc3ccccc3)nc21,3%
c1cncc(CNc2ncnc3ccc(-c4cccnc4)cc23)c1,11%
CC1=C(/C=N/Nc2ccc([N+](=O)[O-])cc2[N+](=O)[O-])C(C)(C)CCC1,14µM*
CCCOc1ccc(CN2CCOCC2)cc1OC,4%[57.5 µM]
COC(=O)c1cc(C(=O)N2CCOCC2)cc([N+](=O)[O-])c1,-32%
COc1ccc(COC2OC[C@]3(C)[C@H]4C5=C(CN3C(=O)OC(C)(C)C)[C@H](C)C(CO)C(CO)C5CC[C@@H]24)cc1 (some centres not stated),0%
Cc1ccc(S(=O)(=O)NCC(c2ccccc2)N2CCCCC2)cc1 (configuration not stated),-7%[57.5 µM]
C[C@H](N)CCCC(C)(C)O,-2%[25.7 µM]
N#CCCCS(=O)(=O)c1nnnn1-c1ccc(F)cc1Br,-17%
Cc1nc(NCc2ccccc2)c2nc(-c3ccccc3)n(CCN3CCCCC3)c2n1,-4%
COC(=O)c1cc(=O)c(O)c2c(O)c(O)ccc2c1,8%
COc1ccc2c(c1)C(=O)[C@H](OC(=O)NCCc1ccc(OC)c(OC)c1)[C@@H](c1ccc(OC)c(Br)c1)O2,-9%
Cc1cc(C)cc(-c2cc3c(c(-c4c(O)c(-c5cc(C)cc(C)c5)cc5c4CCCC5)c2O)CCCC3)c1,-6%
Cc1cccc(CNc2nc(-c3ccc(C(=O)N(C)C)cc3)nc3ccccc23)c1,22%
NS(=O)(=O)c1ccc(NC(=S)N2CCN(c3cccc(Cl)c3)CC2)cc1,-3%
O=C1C=C(Nc2ccc(Cl)cc2)CC(c2ccc(Cl)cc2)C1 (configuration not stated),14µM*
O=C(/C=C/c1ccc(Cl)cc1Cl)NC(=S)Nc1ccc(CN2CCOCC2)cc1,3%
Cc1nc2cc3sc(C)nc3cc2s1,-4%
COc1cc(/C=C/C(=O)c2cccs2)cc(OC)c1OC,-7%
COc1ccc(-c2nn(-c3ccccc3)cc2/C=N/Nc2ccc3ccccc3n2)cc1OC,4%
CC(=O)N1CCC[C@@]2(CCN(C(c3ccccc3)c3ccccc3)C2)C1,-2%
O=C(Nc1cccc(F)c1)N1CC[C@@]2(CCCNC2)C1,7%
CC1(C)OC(=O)C=C[C@@]2(C)C1C[C@@H](O)[C@]1(C)C2CC[C@@]2(C)C(c3ccoc3)OC(=O)[C@H]3O[C@]321 (some centres not stated),-13%
COc1cc2c(cc1OC)C(/C=C/c1ccc(OC)c(OC)c1OC)=NCC2,18%
NC(=O)CC[C@@H]1NC(=O)[C@H](Cc2ccccc2)NC(=O)[C@H](Cc2ccc(O)cc2)NC(=O)[C@@H](N)CSSC[C@@H](C(=O)N2CCC[C@H]2C(=O)N[C@@H](CCCN=C(N)N)C(=O)NCC(N)=O)NC(=O)[C@H](CC(N)=O)NC1=O,1%
CC(c1ccccc1)N1C(=O)/C(=C/c2ccncc2)SC1=S (configuration not stated),22µM*

# High-throughput results deposited in PubChem BioAssay by National Center for Advancing Translational Sciences (NCATS).
